Measured values from PubChem BioAssay (EPA / NIEHS).
Records with an inconclusive call do not appear. Activity calls are given as the source filed them. How the source made its calls, unless noted: active means hit-call score of the fitted dose curve at least 0.9, where 1 is the maximum; inconclusive means response in the unintended direction; inactive means score below 0.9.

Key:
[1] = molecular target: Cellular tumor antigen p53 (Homo sapiens) (UniProt P04637); experiment: TOX21_p53_BLA_p2_ratio: Tox21 HCT-116 p53 Agonism Beta-lactamase Assay, Ratio, Phase 2 (AID 2283592)
Cellular tumor antigen p53 (Homo sapiens), sequence (P04637 whole entry, looked up): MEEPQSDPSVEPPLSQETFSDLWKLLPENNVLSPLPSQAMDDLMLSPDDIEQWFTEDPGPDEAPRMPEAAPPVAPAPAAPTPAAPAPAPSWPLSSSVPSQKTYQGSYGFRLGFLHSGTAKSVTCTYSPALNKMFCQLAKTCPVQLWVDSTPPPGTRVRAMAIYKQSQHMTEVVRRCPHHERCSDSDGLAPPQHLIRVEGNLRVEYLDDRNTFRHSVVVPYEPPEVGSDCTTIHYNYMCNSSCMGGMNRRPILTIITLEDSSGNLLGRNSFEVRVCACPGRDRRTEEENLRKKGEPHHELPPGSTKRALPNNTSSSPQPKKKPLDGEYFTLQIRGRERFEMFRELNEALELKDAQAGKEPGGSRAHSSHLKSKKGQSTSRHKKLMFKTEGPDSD
Outline: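 Cleaved-to-uncleaved substrate ratio (460 vs 530 nm) measured in HCT116 cells with an inducible beta-lactamase reporter linked to p53 activity. Compounds incubated 16 h at 37C before 2 h room-temperature CCF4-AM loading.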

[2] = molecular target: Cellular tumor antigen p53 (Homo sapiens) (UniProt P04637); experiment: TOX21_p53_BLA_p3_ratio: Tox21 HCT-116 p53 Agonism Beta-lactamase Assay, Ratio, Phase 3 (AID 2283596)
Outline: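 Cells were seeded at 4000/well, rested 5 h at 37C, then dosed with DMSO compound solutions (217-fold dilution) for 16 h. CCF4-AM substrate was loaded for 2 h at room temperature, and the 460/530 nm emission ratio was fitted for gain of signal versus DMSO.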

[3] = molecular target: Cellular tumor antigen p53 (Homo sapiens) (UniProt P04637); experiment: TOX21_p53_BLA_p5_ratio: Tox21 HCT-116 p53 Agonism Beta-lactamase Assay, Ratio, Phase 5 (AID 2283599)
Outline: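 HCT-116 p53-bla cells (4000/well) plated 5 h, dosed with compound (217-fold DMSO dilution) for 16 h at 37 C; CCF4-AM substrate 2 h at room temperature. Activity is the 460/530 nm emission ratio (405 nm excitation), fitted in gain-of-signal direction versus DMSO.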

[4] = TOX21_p53_BLA_p5_viability: Viability Assessment in the Tox21 HCT-116 p53 Agonism Beta-lactamase Assay, Phase 5 (AID 2283600)
Outline: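 Viability is taken from cellular ATP content, measured by luciferase luminescence in the same wells after the beta-lactamase ratio read. Cells are seeded at 4000 per well and exposed to DMSO-dissolved compounds, diluted 217-fold, for 16 h.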

[5] = CCTE_Harrill_HTTr_Viability_MCF7: CCTE's 6-hour Cell Viability Assessment for the High-Throughput Transcriptomics (HTTr) Platform, in MCF-7 cells cultured in DMEM + 10% fetal bovine serum, Harrill Lab (AID 2284010; active means hit-call score of the fitted dose curve at least 0.9, where 1 is the maximum; inactive means score below 0.9)
Outline: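 Read-out is propidium iodide gain of signal by high-content imaging, reflecting membrane integrity loss. Measurements are taken 6 h after dosing, eight concentrations per chemical, with DMSO serving as baseline for bidirectional curve fitting.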

[6] = CCTE_Harrill_HTTr_Apoptosis_MCF7: CCTE's 6-hour Apoptosis Assessment for the High-Throughput Transcriptomics (HTTr) Platform, in MCF-7 cells cultured in DMEM + 10% fetal bovine serum, Harrill Lab (AID 2284011; active means hit-call score of the fitted dose curve at least 0.9, where 1 is the maximum; inactive means score below 0.9)
Outline: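 Cells are dosed with test chemicals at eight concentrations and imaged 6 hours later for caspase-3/7 activity using a green fluorogenic detection reagent. Activity is fitted in both directions against DMSO controls.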

[7] = CCTE_Harrill_HTTr_CellCount_MCF7: CCTE's Cell Proliferation Assessment for the High-Throughput Transcriptomics (HTTr) Platform, Harrill Lab (AID 2284012);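 further: cells exposed to compound for six hours; intended direction is loss of nuclei count meaning fewer cells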
Outline: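 Cell count served as viability reporter: loss of Hoechst-stained nuclei, counted by high content imaging, marks decreased growth or survival. Exposure was 6 h in MCF-7 cells across eight concentrations, with DMSO as baseline.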

[8] = molecular target: Cellular tumor antigen p53 (Homo sapiens) (UniProt P04637); experiment: TOX21_p53_BLA_p4_ratio: Tox21 HCT-116 p53 Agonism Beta-lactamase Assay, Ratio, Phase 4 (AID 2283601)
Outline: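 HCT-116 p53 beta-lactamase reporter cells (4000/well) preincubated 5 h, then compound (217-fold dilution of DMSO stock) for 16 h at 37C. CCF4-AM substrate added 2 h at room temperature; 460/530 nm emission ratio fitted upward versus DMSO.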

For `CCCCCCCC/C=C\CCCCCCCC(=O)OC`, the outcome [1] was “inactive”, the outcome [2] was “inactive” and the outcome [3] was “inactive”. The outcome [4] was “inactive”, the outcome [5] was “inactive” and the outcome [6] was “inactive”. For the same compound, the outcome [7] was “inactive”.
For `Cc1cc(=O)c(C(=O)N[C@@H](C(=O)N[C@@H]2C(=O)N3C(C(=O)O)=C(CSc4nnnn4C)CS[C@H]23)c2ccc(O)cc2)c[nH]1`, the outcome [1] was “inactive”, the outcome [2] was “inactive” and the outcome [3] was “inactive”. The outcome [4] was “inactive” and the outcome [8] was “inactive”.
In the case of `O=C(CCN1CCC(c2ccccc2)C1)c1ccc2c(c1)OCCO2` (configuration not stated), the outcome [1] is reported as “inactive”, the outcome [2] is reported as “inactive” and the AC50 [3] is reported as 41.1 µM (active). The outcome [8] was “inactive”.
In the case of `[O-][n+]1ccccc1SSc1cccc[n+]1[O-]`, the outcome [1] is reported as “inactive”, the AC50 [2] is reported as 9.52 µM (active) and the outcome [3] is reported as “inactive”. For the same compound, the outcome [4] was “inactive” and the outcome [8] was “inactive”.
For `COc1ccc(/C=C/C(=O)O)cc1`, the outcome [1] was “inactive”, the outcome [2] was “inactive” and the outcome [3] was “inactive”. The outcome [4] was “inactive” and the outcome [8] was “inactive”.
In the case of `O=C1OC(=O)C2CC=CCC12` (configuration not stated), the outcome [1] is reported as “inactive”, the outcome [2] is reported as “inactive” and the outcome [3] is reported as “inactive”. The outcome [4] was “inactive”.
In the case of `CCCOC(=O)c1ccccc1O`, the outcome [1] is reported as “inactive”, the outcome [2] is reported as “inactive” and the outcome [3] is reported as “inactive”. For the same compound, the outcome [4] was “inactive”.
With `C[C@@](Cc1ccc(O)c(O)c1)(NN)C(=O)O` the outcome [1] was “inactive”, the outcome [2] was “inactive” and the outcome [3] was “inactive”. For the same compound, the outcome [4] was “inactive” and the outcome [8] was “inactive”.
For `CC(C)N=C=NC(C)C`, the outcome [1] was “inactive”, the outcome [2] was “inactive” and the outcome [3] was “inactive”. The outcome [4] was “inactive”.
With `O=C(O)COc1ccccc1/C=N/NC(=O)c1ccncc1` the outcome [1] was “inactive”, the outcome [2] was “inactive” and the outcome [3] was “inactive”. For the same compound, the outcome [4] was “inactive” and the outcome [8] was “inactive”.
In the case of `NC1CCN(c2nc3c(cc2F)c(=O)c(C(=O)O)cn3-c2ccc(F)cc2F)C1` (configuration not stated), the outcome [1] is reported as “inactive”, the outcome [2] is reported as “inactive” and the outcome [3] is reported as “inactive”. The outcome [8] was “inactive”.
In the case of `NC(=O)OC[C@@H]1[C@H](NC(=O)/C(=N\OCC(=O)O)c2csc(N)n2)C(=O)N1S(=O)(=O)O`, the outcome [1] is reported as “inactive”, the outcome [2] is reported as “inactive” and the outcome [3] is reported as “inactive”. The outcome [4] was “inactive” and the outcome [8] was “inactive”.
For `CCCCc1ccc2nc(NC(=O)OC)[nH]c2c1`, the outcome [1] was “inactive”, the AC50 [2] was 0.0408 µM (active) and the outcome [3] was “inactive”. The outcome [8] was “inactive”.
In the case of `CCCCCC(N)=O`, the outcome [1] is reported as “inactive”, the outcome [2] is reported as “inactive” and the outcome [3] is reported as “inactive”. For the same compound, the outcome [4] was “inactive” and the outcome [8] was “inactive”.
With `COc1cc(C(=S)N2CCOCC2)ccc1O` the outcome [1] was “inactive”, the outcome [2] was “inactive” and the outcome [3] was “inactive”. The outcome [4] was “inactive” and the outcome [8] was “inactive”.
With `COc1ccc(-c2nc3ccc(C4=NNC(=O)CC4C)cc3[nH]2)cc1` (configuration not stated) the AC50 [1] was 17.1 µM (active), the AC50 [2] was 21.5 µM (active) and the AC50 [3] was 16.3 µM (active). For the same compound, the outcome [4] was “inactive” and the AC50 [8] was 15 µM (active).
For `CC(C)OC(=O)CCC(=O)OC(C)C`, the outcome [1] was “inactive”, the outcome [2] was “inactive” and the outcome [3] was “inactive”. For the same compound, the outcome [4] was “inactive” and the outcome [8] was “inactive”.
In the case of `CCC=O`, the outcome [1] is reported as “inactive”, the outcome [2] is reported as “inactive” and the outcome [3] is reported as “inactive”. The outcome [8] was “inactive”.
In the case of `NC1[C@H]2CN(c3nc4c(cc3F)c(=O)c(C(=O)O)cn4-c3ccc(F)cc3F)C[C@@H]12` (some centres not stated), the AC50 [1] is reported as 30.4 µM (active), the AC50 [2] is reported as 27.3 µM (active) and the outcome [3] is reported as “inactive”. The outcome [8] was “inactive”.
With `O=C(c1ccc2c(c1)C(=O)OC2=O)c1ccc2c(c1)C(=O)OC2=O` the outcome [1] was “inactive”, the outcome [2] was “inactive” and the outcome [3] was “inactive”. For the same compound, the outcome [8] was “inactive”.
For `CC[C@]12CCCN3CCc4c(n(c5ccccc45)C(=O)C1)[C@@H]32`, the AC50 [1] was 3.57 µM (active), the AC50 [2] was 4.33 µM (active) and the AC50 [3] was 5.58 µM (active). The AC50 [8] was 3.51 µM (active).
In the case of `CCOc1ccc(S(=O)(=O)O)c2cccnc12`, the outcome [1] is reported as “inactive”, the outcome [2] is reported as “inactive” and the outcome [3] is reported as “inactive”. For the same compound, the outcome [4] was “inactive”.
For `Cc1ncc(COP(=O)(O)O)c(CN)c1O`, the outcome [1] was “inactive”, the outcome [2] was “inactive” and the outcome [3] was “inactive”. For the same compound, the outcome [4] was “inactive”.
For `CC(C)(C)C(=O)OCC(=O)[C@H]1CC[C@H]2[C@@H]3CCC4=CC(=O)CC[C@]4(C)[C@H]3CC[C@]12C`, the outcome [1] was “inactive”, the outcome [2] was “inactive” and the outcome [3] was “inactive”. The outcome [4] was “inactive”.
For `COc1cc2c(cc1OC)[C@@H](c1ccccc1)CN(C)CC2`, the outcome [1] was “inactive”, the outcome [2] was “inactive” and the outcome [3] was “inactive”. The outcome [8] was “inactive”.
In the case of `NS(=O)(=O)c1cc(-c2nn[nH]n2)c(NCc2cccs2)cc1Cl`, the outcome [1] is reported as “inactive”, the outcome [2] is reported as “inactive” and the outcome [3] is reported as “inactive”. The outcome [4] was “inactive”.
In the case of `CN1CCN(C(c2ccccc2)c2ccccc2)CC1`, the outcome [1] is reported as “inactive”, the outcome [2] is reported as “inactive” and the outcome [3] is reported as “inactive”. For the same compound, the outcome [8] was “inactive”.
For `C=CC(=O)OCCOCC(CC)(COCCOC(=O)C=C)COCCOC(=O)C=C`, the outcome [1] was “inactive”, the outcome [2] was “inactive” and the outcome [3] was “inactive”. For the same compound, the outcome [4] was “inactive” and the outcome [8] was “inactive”.
With `CCOCC(O)COc1ccc(NC(=O)CC[S+](C)C)cc1` (configuration not stated) the outcome [1] was “inactive”, the outcome [2] was “inactive” and the outcome [3] was “inactive”. The outcome [8] was “inactive”.
With `NC(=O)CC[C@@H](N)C(=O)O` the outcome [1] was “inactive”, the outcome [2] was “inactive” and the outcome [3] was “inactive”. For the same compound, the outcome [4] was “inactive” and the outcome [8] was “inactive”.
With `CC(=O)OCC(=O)[C@@]1(O)CC[C@H]2[C@@H]3CCC4=CC(=O)CC[C@]4(C)C3=CC[C@@]21C` the outcome [1] was “inactive”, the outcome [2] was “inactive” and the outcome [3] was “inactive”. The outcome [4] was “inactive” and the outcome [8] was “inactive”.
With `CC(=O)O[C@H]1CC[C@@]2(C)C(=CC[C@@H]3[C@@H]2CC[C@]2(C)C(c4cccnc4)=CC[C@@H]32)C1` the outcome [1] was “inactive”, the outcome [2] was “inactive” and the outcome [3] was “inactive”. The outcome [8] was “inactive”.
With `CC(C)c1ncc([N+](=O)[O-])n1C` the outcome [1] was “inactive”, the outcome [2] was “inactive” and the outcome [3] was “inactive”. The outcome [4] was “inactive”.
With `NC(=O)c1ccccc1[N+](=O)[O-]` the outcome [1] was “inactive”, the outcome [2] was “inactive” and the outcome [3] was “inactive”. The outcome [8] was “inactive”.
With `Cc1cnc(C)c(C)n1` the outcome [1] was “inactive”, the outcome [2] was “inactive” and the outcome [3] was “inactive”. For the same compound, the outcome [4] was “inactive” and the outcome [8] was “inactive”.
